# A number with no mark means an inactive call. Results filed as inconclusive are left out. Where a call stands in place of a potency, no number is given. Activity calls are given as the source filed them. Calls come from the whole dose curve; as a rule, active = well fitted curve in the direction sought with a large enough effect in the repeat runs; inconclusive = weak or mixed curves; inactive = no such curve, though single readings can be large; an effect the other way counts as inactive or inconclusive.
# Key:
# [1] = qHTS RealTime-Glo MT Cell Viability Assay in HepG2 cells - 40 hour (AID 1224870); note: nearly all actives have a fitted effect of over 50% in size
# Summary of the method: (§1)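 HepG2 cells (600/well) mixed with RealTime-Glo MT reagent, settled 5 h at 37 C/5% CO2 before compound addition. Nonlytic NanoLuc luminescence from viable-cell prosubstrate reduction read repeatedly during 40 h treatment at 37 C.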
# [2] = A CellTox Green Cytotoxicity Assay to monitor cytotoxicity in HEK293 cells - 40 hour (AID 1224871); note: nearly all actives have a fitted effect of over 45% in size
# Summary of the method: (§2)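 Dead-cell fluorescence measured kinetically: asymmetric cyanine dye, HEK293, 600 cells/well, 5 h settle, 23 nL cpd/DMSO, 37 C, reads 0–40 h every 8 h.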
# [3] = qHTS RealTime-Glo MT Cell Viability Assay in HEK293 cells - 16 hour (AID 1224872); note: top concentration of the series differs between compounds; nearly all actives have a fitted effect of over 50% in size
# Summary of the method: (§3)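 Cells + reagent dispensed (600 cells/well, HEK293) → 5 h at 37 C/5% CO2 → 23 nL compound in DMSO pinned → 40 h at 37 C → luminescence read at 0, 8, 16, 24, 32, 40 h.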
# [4] = qHTS RealTime-Glo MT Cell Viability Assay in HepG2 cells - 8 hour (AID 1224873); note: nearly all actives have a fitted effect of over 55% in size
# Summary of the method: as §1
# [5] = qHTS RealTime-Glo MT Cell Viability Assay in HEK293 cells - 40 hour (AID 1224874); settings: RealTime-Glo luminescence; max response: stronger effect = lower value; note: nearly all actives have a fitted effect of over 50% in size
# Summary of the method: (§4)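 600 HEK293 cells per well, dispensed already mixed with RealTime-Glo MT reagents. Compound dosing came 5 h later. The same wells were read for luminescence at 0, 8, 16, 24, 32 and 40 h of exposure at 37 C.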
# [6] = A CellTox Green Cytotoxicity Assay to monitor cytotoxicity in HEK293 cells - 24 hour (AID 1224875); note: series mostly up to about 77 µM; nearly all actives have a fitted effect of over 45% in size
# Summary of the method: as §2
# [7] = A CellTox Green Cytotoxicity Assay to monitor cytotoxicity in HepG2 cells - 16 hour (AID 1224876); note: nearly all actives have a fitted effect of over 45% in size
# Summary of the method: (§5)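 First, HepG2 cells (600/well) mixed with reagent were plated; second, after 5 h at 37 C they received compounds via pintool; third, fluorescence was measured at 0 h through 40 h at 8 h intervals.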
# [8] = qHTS RealTime-Glo MT Cell Viability Assay in HepG2 cells - 32 hour (AID 1224877); note: nearly all actives have a fitted effect of over 55% in size
# Summary of the method: (§6)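 Real-time, nonlytic viability: 600 HepG2 cells/well mixed with NanoLuc enzyme plus prosubstrate; 5 h settle, compound (DMSO) added by pintool; luminescence monitored over 40 h at 37 C.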
# [9] = A CellTox Green Cytotoxicity Assay to monitor cytotoxicity in HepG2 cells - 24 hour (AID 1224878); note: nearly all actives have a fitted effect of over 45% in size
# Summary of the method: as §5
# [10] = A CellTox Green Cytotoxicity Assay to monitor cytotoxicity in HepG2 cells - 40 hour (AID 1224879); note: nearly all actives have a fitted effect of over 40% in size
# Summary of the method: as §5
# [11] = qHTS RealTime-Glo MT Cell Viability Assay in HEK293 cells - 0 hour (AID 1224880); note: nearly all actives have a fitted effect of over 45% in size; note: potency is the fitted concentration of half-maximal effect
# Summary of the method: as §4
# [12] = A CellTox Green Cytotoxicity Assay to monitor cytotoxicity in HEK293 cells - 32 hour (AID 1224881); note: nearly all actives have a fitted effect of over 40% in size
# Summary of the method: as §2
# [13] = A CellTox Green Cytotoxicity Assay to monitor cytotoxicity in HepG2 cells - 0 hour (AID 1224882); note: nearly all actives have a fitted effect of over 35% in size
# Summary of the method: as §5
# [14] = A CellTox Green Cytotoxicity Assay to monitor cytotoxicity in HepG2 cells - 32 hour (AID 1224883); note: nearly all actives have a fitted effect of over 50% in size
# Summary of the method: as §5
# [15] = A CellTox Green Cytotoxicity Assay to monitor cytotoxicity in HEK293 cells - 8 hour (AID 1224884); note: nearly all actives have a fitted effect of over 35% in size
# Summary of the method: as §2
# [16] = qHTS RealTime-Glo MT Cell Viability Assay in HepG2 cells - 16 hour (AID 1224885); note: nearly all actives have a fitted effect of over 50% in size
# Summary of the method: as §6
# [17] = qHTS RealTime-Glo MT Cell Viability Assay in HEK293 cells - 24 hour (AID 1224886); note: nearly all actives have a fitted effect of over 50% in size; note: potency is the fitted concentration of half-maximal effect
# Summary of the method: as §3
# [18] = qHTS RealTime-Glo MT Cell Viability Assay in HEK293 cells - 8 hour (AID 1224887)
# Summary of the method: as §4
# [19] = A CellTox Green Cytotoxicity Assay to monitor cytotoxicity in HEK293 cells - 16 hour (AID 1224888); note: nearly all actives have a fitted effect of over 35% in size
# Summary of the method: as §2
# [20] = qHTS RealTime-Glo MT Cell Viability Assay in HepG2 cells - 0 hour (AID 1224889); note: nearly all actives have a fitted effect of over 50% in size; note: potency is the fitted concentration of half-maximal effect
# Summary of the method: as §6
Compound,Potency [1],Potency [2],Potency [3],outcome [4],max response [5],Potency [6],Potency [7],Potency [8],Potency [9],Potency [10],Potency [11],Potency [12],Potency [13],Potency [14],Potency [15],outcome [16],Potency [17],Potency [18],Potency [19],Potency [20]
CCOC(OCC)OCC,inactive,inactive,inactive,inactive,-1.36%,inactive,inactive,inactive,inactive,inactive,inactive,inactive,inactive,inactive,inactive,inactive,inactive,inactive,inactive,inactive
C1=COCCC1,inactive,inactive,inactive,inactive,1.01%,inactive,inactive,inactive,inactive,inactive,inactive,inactive,inactive,inactive,inactive,inactive,inactive,inactive,inactive,inactive
NCCOCCOCCN,inactive,inactive,inactive,inactive,-14%,inactive,inactive,inactive,inactive,inactive,inactive,inactive,inactive,inactive,inactive,inactive,inactive,inactive,inactive,inactive
CC(C)(O)C(=O)O,inactive,inactive,inactive,inactive,6.64%,inactive,inactive,inactive,inactive,inactive,inactive,inactive,inactive,inactive,inactive,inactive,inactive,inactive,inactive,inactive
CCCCCCCCNC,inactive,inactive,inactive,inactive,3.01%,inactive,inactive,inactive,inactive,inactive,inactive,inactive,inactive,inactive,inactive,–,inactive,inactive,inactive,inactive
CC(=O)S[C@H](C(=O)N[C@H]1Cc2ccccc2[C@H]2CCC[C@@H](C(=O)O)N2C1=O)C(C)C,inactive,inactive,inactive,inactive,16.8%,inactive,inactive,inactive,inactive,inactive,inactive,inactive,inactive,inactive,inactive,inactive,inactive,inactive,inactive,inactive
CC(O)CN (stereo not drawn),inactive,inactive,inactive,inactive,1.55%,inactive,inactive,inactive,inactive,inactive,inactive,inactive,inactive,inactive,–,–,inactive,inactive,inactive,inactive
CC(=O)Oc1cccc2c1C(=O)c1c(OC(C)=O)cc(C(=O)O)cc1C2=O,inactive,inactive,inactive,inactive,-10.8%,inactive,inactive,inactive,inactive,inactive,inactive,inactive,inactive,inactive,inactive,inactive,inactive,inactive,inactive,inactive
CCOc1ccccc1O,inactive,inactive,inactive,inactive,-54.1%,inactive,inactive,inactive,inactive,inactive,inactive,inactive,inactive,inactive,inactive,inactive,19500 nM (active),inactive,inactive,inactive
CC(C)=CCCC(C)C=O (stereo not drawn),inactive,inactive,inactive,inactive,3.8%,inactive,inactive,inactive,inactive,inactive,inactive,–,inactive,inactive,inactive,inactive,inactive,inactive,inactive,inactive
CCCCCCCCCCCC(=O)OCC,inactive,inactive,inactive,inactive,3.23%,inactive,inactive,inactive,inactive,inactive,inactive,inactive,inactive,inactive,–,inactive,inactive,inactive,inactive,inactive
CCN(CC)CC(=O)OCC(=O)[C@@]1(O)CC[C@H]2[C@@H]3CCC4=CC(=O)CC[C@]4(C)[C@H]3[C@@H](O)C[C@@]21C,inactive,inactive,inactive,inactive,-1.53%,inactive,inactive,inactive,inactive,inactive,1900 nM (active),inactive,inactive,inactive,–,inactive,inactive,inactive,inactive,1070 nM (active)
Cc1ccc(NC=O)c(C)c1,inactive,inactive,inactive,inactive,4.39%,inactive,inactive,inactive,inactive,inactive,inactive,inactive,inactive,inactive,–,inactive,inactive,inactive,inactive,inactive
COc1ccc(/C(C)=C/C(=O)O)c(OC)c1,inactive,inactive,inactive,inactive,6.45%,inactive,inactive,inactive,inactive,inactive,inactive,inactive,inactive,inactive,inactive,inactive,inactive,inactive,inactive,inactive
